Results: PubChem BioAssay (NCI)
This is part of a sample that, as a whole, favours compounds with a hit. Of some 83,000 tested, about 20% had one in any assay.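 Compound tested at a single concentration for 48 hours in 96-well plates; a percent growth value below 10 was scored as active.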 A number with no mark means an inactive call. Calls of active or inactive are those of the source.

tested on: MDA-MB-468 breast; assay: NCI-60 one-dose screen, 48 h (100 = growth as untreated, 0 = no growth, -100 = all killed); conditions: 10 µM unless noted

SMILES	growth
C(=N\Nc1ncc(-c2cc3cc4c(cc3o2)OCO4)s1)/c1c[nH]c2ccccc12	0.523% (active)
O=C(CCNNC(=O)c1ccncc1)NCc1ccccc1	75%
COc1ccc(/C=N/NC(=O)COCC(=O)N/N=C/c2ccc(OC)cc2)cc1	100%
CCCCN(CCCC)CCCNc1c2c(nc3ccc(Cl)cc13)CCCC2	114%
O=c1[nH]c(-c2ccccn2)nc2sc3c(c12)CCCCCC3	37.8%
CCCCN1C(=O)c2cccc3c(-c4ccc5c(c4)ncn5C4CCCCC4)ccc(c23)C1=O	101%
CC(C)(C)N1CC(OC(N)=O)C1	84.9%
Cc1cc(F)cc(NS(=O)(=O)c2ccc(-c3cnc(C4CC4)o3)cc2)c1	-1.16% (active)
O=S(=O)(N=C1C(Cl)=C(Cl)C(=NS(=O)(=O)c2ccccc2)C(Cl)=C1Cl)c1ccccc1	70.3%
CCc1c(C(=O)N[C@@H](C(=O)OCc2ccccc2)C(C)O)[nH]c2ccc(Cl)cc12 (stereo not given in full)	79.1%
O=C(Nc1cccc(-n2cc(-c3ccncc3)c(-c3cc(O)cc(Cl)c3)n2)c1)Nc1ccc(Cl)c(C(F)(F)F)c1	5.22% (active)
C[n+]1cc2c3c(ccc2c2ccc4cc5c(cc4c21)OCO5)OCO3	-93.7% (active)
O=C(Nn1c2c(sc1=NC1CC1)C(=O)c1ccccc1C2=O)c1cc2ccc1CCc1ccc(cc1)CC2	32.4%
CCCCC1=C(Br)C(=O)c2ncccc2C1=O	84.2%
Cc1cccc2c(=O)c3c(sc12)c(NCCN)nc1ccccc13	-57.3% (active)
CNC(=O)c1cnc(C)nc1-c1cc(C(C)(C)C)c(O)c(C(C)(C)C)c1	97.4%
C#CCNC(=S)N/N=C(\C)c1ccccn1	-31.4% (active)
C/C(=C(/c1ccc(Cl)cc1)c1ccc(OCCN2CCCCCC2)cc1)c1ccccc1	72.5%
CCOC(=O)c1cc(C(=O)c2ccc(OC)c(OC)c2)n2ccncc12	99.5%
Cc1ccc(CNc2ccc(Cl)cc2NCc2ccc(C)c(O)c2)cc1O	32.5%

SMILES	growth
CC1CN=C(c2cccc(-c3ccc(-c4ccccc4)o3)c2)N1 (stereo not given)	-35.5% (active)
Cc1ccc(-[n+]2c3cc(N)c(C)cc3nc3cc(C)c(Nc4ccccc4)cc32)cc1	-86.2% (active)
OC1Cc2ccccc2C1	105%
CC[C@@H](C(=O)[C@@H](C)[C@@H](O)[C@H](C)[C@@H]1O[C@@H]([C@@H](CC)C(=O)NCCc2ccc(F)cc2)CC[C@@H]1C)C1O[C@]2(C=CC(=O)[C@]3(CC[C@@](C)([C@H]4CC[C@](O)(CC)[C@H](C)O4)O3)O2)[C@H](C)C[C@@H]1C (stereo not given in full)	13.5%
COc1ccc(-c2nc(N/N=C/c3cccc(O)c3)nc(N3CCOCC3)c2C#N)cc1	87.1%
CN1CCN(Cc2ccc(NC(=O)c3[nH]ncc3Nc3cc(OC4CCCC4)ncn3)cc2)CC1	16.1%
C#CCOc1ccc(C(Nc2cc(Cl)ccc2Cl)c2nnnn2C2CCCCC2)cc1 (stereo not given)	88.5%
CC(C)(C)[Si](C)(C)OC1[C@@H](COC(N)=O)O[C@@H](n2cnc3c(N)ncnc32)[C@H]1O[Si](C)(C)C(C)(C)C (stereo not given in full)	97.2%
CN(C)c1ccc(-c2cc(-c3cccc(NS(C)(=O)=O)c3)nc(N)c2C#N)cc1	-20.1% (active)
C/C(=N/NC(N)=S)c1sc(Nc2cccc(Cl)c2)nc1C	47.3%
N#Cc1c(Nc2ccccc2)nn2c(-c3ccc([N+](=O)[O-])cc3)ccnc12	106%
CCCN(CCC)CCCNC(=O)c1cc2c(-c3ccc(OC)c(OC)c3)nn(C)c2s1	39%
CNc1nc(S(=O)c2ccc(C#N)cc2)nc2ccccc12 (stereo not given)	-4.09% (active)
Cc1ccccc1Nc1n[nH]c(Cc2ccccc2)n1	104%
O=C(c1ccccc1)N(C(=O)c1ccccc1)N1CCCC1	108%
COc1cccc(/C=N/NC(=O)c2ccccc2Nc2ccnc(C(F)(F)F)c2)c1O	-19.6% (active)
O=C(CSCC(=O)N/N=C/c1ccccc1O)N/N=C\c1ccccc1O	15.6%
O=C1/C(=C/c2ccccc2)SC(=Nc2ccccc2)N1Nc1ccccc1	1.39% (active)
N/C(=N/N=C/c1ccccc1)N/N=C\c1ccccc1	-15.7% (active)
COC(=O)/C=C1\SC(=Nc2ccc(F)cc2)N(CCc2c[nH]c3ccccc23)C1=O	125%
